Active and inactive are the calls of the source. How the calls were made is not given here.
Target: Pantothenate synthetase (Mycobacterium tuberculosis (strain ATCC 25618 / H37Rv)) (UniProt P9WIL5)
Test: Recombinant Mtb pantothenate synthetase (PanC) inhibitors, coupled enzyme, confirmatory (AID 375);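 further: 0% = full reaction with vehicle and 100% = no enzyme background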
Conditions: coupled enzyme assay; at 10 µM, stronger effect = higher value

Sequence of Pantothenate synthetase (Mycobacterium tuberculosis (strain ATCC 25618 / H37Rv)) (P9WIL5 whole entry, looked up): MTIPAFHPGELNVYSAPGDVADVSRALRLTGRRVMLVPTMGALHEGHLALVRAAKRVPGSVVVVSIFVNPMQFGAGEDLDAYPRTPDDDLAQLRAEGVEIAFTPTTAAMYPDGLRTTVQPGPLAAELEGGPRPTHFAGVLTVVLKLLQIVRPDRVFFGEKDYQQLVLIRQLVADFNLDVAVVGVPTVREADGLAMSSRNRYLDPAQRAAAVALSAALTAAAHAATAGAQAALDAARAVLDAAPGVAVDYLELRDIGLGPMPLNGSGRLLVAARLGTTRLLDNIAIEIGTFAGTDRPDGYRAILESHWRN

SMILES | inhibition
COc1ccc(-c2cc(O)cc(O)c2)cc1 | 0% (inactive)
CC1CCN(C(=S)c2ccccc2O)CC1 | 0% (inactive)
CCOc1ccc(Cn2nnc(C(=O)NCc3ccc(OC)cc3)c2N)cc1 | 2% (inactive)
CCC1(CC)C(=O)N(C)C(=O)NC1=NCc1ccccc1 | 0% (inactive)
COc1cccc(Nc2nc(=O)[nH]nc2C)c1 | 8% (inactive)
N[C@@H](Cc1ccc(O)c(I)c1)C(=O)O | 6% (inactive)
CCOC(=O)Cc1csc(NC(=O)c2cccc(OC)c2)n1 | 0% (inactive)
Cn1c(SCC(=O)N2CCOCC2)nnc1-c1cnccn1 | 0% (inactive)
CCc1nc(SCc2cc(Cl)ccc2OC)n[nH]1 | 0% (inactive)
CCOC(=O)C1CCN(c2c(NC3CCCCCCC3)c(=O)c2=O)CC1 | 3% (inactive)
O=C(NCC1CCCO1)c1ccccc1-c1nc(-c2ccc(Cl)cc2)no1 (centres undefined) | 1% (inactive)
CCc1nnc(NC(=O)c2ccc(COc3ccc(C)cc3)o2)s1 | 1% (inactive)
O=C1c2ccccc2-c2nc3ncnn3c(-c3ccccc3)c21 | 0% (inactive)
O=C(CSc1ncnc2c1oc1ccccc12)NCc1ccco1 | 6% (inactive)
CC(=O)N1CCc2cc(S(=O)(=O)NC(CC(C)C)C(=O)N3CCn4c3nc3ccccc34)ccc21 (centres undefined) | 0% (inactive)
COCc1cc(C)nc(Nc2ccc(C)cc2C)c1C#N | 0% (inactive)
CC1CCc2nn(CC(=O)NCCN3CCCCC3C)cc2C1 (centres undefined) | 0% (inactive)
CCCCn1c(SCc2cccnc2)nc2c1c(=O)n(C)c(=O)n2C | 0% (inactive)
O=C(O)Cc1ccc(-c2ccccc2)cc1 | 0% (inactive)
CCn1c(=O)cc(OCC(=O)Nc2cc(C)ccn2)c2ccccc21 | 0% (inactive)
O=C(NC1CCCCC1)c1ccc(S(=O)(=O)N2CCCCC2)cc1 | 0% (inactive)
CCOC(=O)Nc1ccc2c(CN3C(=O)NC4(CCCC4)C3=O)cc(=O)oc2c1 | 2% (inactive)
Cc1c(NC(=O)CCc2ccc(S(=O)(=O)N3CCOCC3)cc2)c(=O)n(-c2ccccc2)n1C | 2% (inactive)
CCOc1ccccc1NC(=O)C1CCCN1C(=O)OCc1ccccc1 (centres undefined) | 0% (inactive)

Reference: PubChem BioAssay
